The list is not random: actives were taken first. Their share in the collection is about 3.7%.
GLP1R ag: activates the human GLP-1 receptor. HEK293 GLP-1R CRE-luciferase, luminescence, 4-6 h; cells express a hypersensitive GLP-1R form. Potency, µM (series often up to 45.6 µM), hits mostly activators. P43220. 0.007% of 380,000 active
Target sequence (P43220 whole entry, looked up): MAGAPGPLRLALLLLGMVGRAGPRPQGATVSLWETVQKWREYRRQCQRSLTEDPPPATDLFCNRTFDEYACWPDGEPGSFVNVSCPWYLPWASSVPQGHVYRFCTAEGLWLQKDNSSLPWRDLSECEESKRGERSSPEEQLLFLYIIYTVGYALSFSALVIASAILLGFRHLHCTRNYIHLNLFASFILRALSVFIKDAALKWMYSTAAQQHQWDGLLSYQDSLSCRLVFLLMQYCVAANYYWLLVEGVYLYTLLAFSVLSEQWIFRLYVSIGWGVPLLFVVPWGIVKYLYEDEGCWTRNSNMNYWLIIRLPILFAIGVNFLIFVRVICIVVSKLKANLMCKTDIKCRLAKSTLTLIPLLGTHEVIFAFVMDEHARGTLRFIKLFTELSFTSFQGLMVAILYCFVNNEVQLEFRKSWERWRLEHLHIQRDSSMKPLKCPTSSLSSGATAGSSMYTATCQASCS
HepG2 tox-1: HepG2 cytotoxicity, counter-screen for TGF-b inhibitors | HepG2 CAGA-GFP viability, ATP luminescence, 18 h | 0.76% of 410,000 active | AID 588856 | Potency, µM (highest dose often 46.1 µM), actives largely listed as cytotoxic
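CellTiter-Glo luminescence gave cytotoxicity after 18 hours at 37 degrees C. The cells were HepG2 CAGA-GFP in 1% FBS DMEM, stimulated with 500 pg/mL TGF-beta after compound addition. %Activity was normalised to no-cell wells (complete cell-killing) and DMSO (no toxicity), and curves were fitted and classified.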
GLP1R inv ag: GLP-1 receptor (human) inverse agonism. AID 624417. 1.6% of 410,000 active. Potency, µM (titrated, usually from 38.3 µM), usual class: inhibitors. HEK293 GLP-1R CRE-luciferase, luminescence, 24 h; GLP-1R form is constitutively active. P43220; also: nearly all actives have a fitted effect of over 55% in size
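Readout was luciferase luminescence, measured 12 min after detection reagent at room temperature. Beforehand, GLP-1R reporter HEK293 cells had sat 12 h, then received compounds for 24 hr at 37 deg C.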
ATXN2 expr inh: ATXN2 expression inhibition; HEK-293 ATXN2-luciferase reporter, luminescence, 24 h; Potency, µM (doses to about 57 µM), hits mostly inhibitors; 0.72% of 360,000 active; AID 1745845; also: nearly all actives have a fitted effect of over 55% in size
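ATXN2-luciferase reporter cells (luciferase flanked by upstream and downstream ATXN2 gene portions) were treated 24 h at 37 °C with compounds at up to 57 uM. SteadyGlo luminescence gave expression; GF-AFC fluorescence gave viability.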
TGFb inhibitor: TGF-b pathway inhibition; HepG2 CAGA-GFP TGF-b/SMAD3 reporter, GFP fluorescence, 18 h; TGF-beta stimulated, 500 pg/mL final; Potency, µM (top dose mostly 46.1 µM), usual class: inhibitors; 1.2% of 410,000 active; also: nearly all actives have a fitted effect of over 65% in size
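Inhibition was scored as loss of TGF-beta-induced (500 pg/mL final, 18 hours, 37 degrees C) GFP in HEPG2 cells carrying a CAGA-GFP reporter, in DMEM with 1% FBS. Well GFP was summed per cell; Activity was normalised to unstimulated and stimulated DMSO wells, then concentration-response fitting.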
ATXN viability: cell viability loss in ATXN counter-screen; S2 cells (HEK-293 line with an ATXN2-luciferase reporter) viability, CellTiter-Fluor protease fluorescence, 24 h; Potency, µM (titrated, usually from 56.7 µM), actives largely listed as cytotoxic; 0.49% of 400,000 active; also: nearly all actives have a fitted effect of over 40% in size
TGFb CAGA inh: confirmation of TGF-b signaling inhibitors in HepG2 reporter cells; shares compounds with TGFb inhibitor; HepG2 CAGA-GFP TGF-b reporter, GFP fluorescence, 18 h; cells stimulated with TGF-beta, 500 pg/mL; Potency, µM (titrated, usually from 46.1 µM), usual class: inhibitors; 63% of 1,600 active; AID 720534; also: nearly all actives have a fitted effect of over 65% in size
HepG2 tox-2: HepG2 cytotoxicity, TGF-b inhibitor counterscreen. shares compounds with TGFb inhibitor. HepG2 CAGA-GFP viability, ATP luminescence, 18 h; cells stimulated with TGF-beta, 500 pg/mL. Potency, µM (series often up to 46.1 µM), hits mostly inhibitors. 27% of 1,600 active; also: nearly all actives have a fitted effect of over 70% in size
TGFb CCL64 inh: TGF-b inhibition, CCL64 orthogonal assay; 41% of 1,600 active; CCL64 CAGA-GFP reporter, TGF-b stimulated, GFP fluorescence, 18 h; AID 720536; Potency, µM (highest dose often 46.1 µM), usual class: inhibitors; shares compounds with TGFb inhibitor; also: nearly all actives have a fitted effect of over 65% in size
TGFb COP inh: TGF-b inhibition validated with COP promoter | shares compounds with TGFb inhibitor | HepG2 COP-GFP TGF-b reporter, GFP fluorescence, 18 h; cells stimulated by added recombinant TGF-beta | Potency, µM (series often up to 46.1 µM), hits mostly inhibitors | 3% of 1,600 active | AID 720537; also: nearly all actives have a fitted effect of over 70% in size
Each line names hits and unclear results; the compound was inactive in the other large screens (follow-up assays come after a bar, where shown). Calls follow the shape of the dose curve; as a rule, active = well fitted curve in the direction sought with a large enough effect; inconclusive = small, poorly fitted or top-dose-only effect, or another doubt; inactive = no such curve, though single readings can be large; an effect the other way counts as inactive or inconclusive.

Cc1ccc(CN2CCC(C3(c4ccccn4)NC(=O)N(CC4CCCO4)C3=O)CC2)cc1C (stereo not drawn)	none (no result: GLP1R ag, HepG2 tox-1, GLP1R inv ag, ATXN2 expr inh, TGFb inhibitor)
Cc1ccc2c(c1)N(C(=O)CCC(=O)NCc1cccc(F)c1)CC(C)O2 (stereo not drawn)	GLP1R inv ag inconclusive (no result: GLP1R ag)
CC(=O)Nc1ccc(NC2=Nc3ccccc3N3C2=Nc2c(c(C)nn2-c2ccccc2)C3c2ccccc2)cc1 (stereo not drawn)	ATXN2 expr inh 7.9µM, ATXN viability inconclusive
CC(=O)O[C@@H](C[C@@H](C)C1=C2C[C@H](O)C3[C@@]4(C)CCC(=O)C(C)(C)C4CC[C@]3(C)[C@@]2(C)CC1)[C@H]1OC1(C)C (stereo partly drawn)	ATXN2 expr inh inconclusive, TGFb inhibitor 11µM, ATXN viability 35µM | TGFb CAGA inh 13µM | HepG2 tox-2 inconclusive | TGFb CCL64 inh inconclusive | TGFb COP inh inactive
CCc1nnc(NC(=O)c2nc(S(=O)(=O)Cc3ccccc3)ncc2Cl)s1	GLP1R inv ag inconclusive, ATXN2 expr inh inconclusive, TGFb inhibitor inconclusive, ATXN viability inconclusive
Cc1cc(Nc2cccc([N+](=O)[O-])c2)n2c(nc3ccccc32)c1C#N	GLP1R inv ag inconclusive, ATXN2 expr inh 8.9µM, TGFb inhibitor 1.6µM, ATXN viability inconclusive | TGFb CAGA inh inconclusive | HepG2 tox-2 inconclusive | TGFb CCL64 inh 5.2µM | TGFb COP inh inactive
Cc1ccc2c(Cl)c(C)c(N3CCCCC3)nc2n1	GLP1R inv ag 7.08µM
c1ccc2sc(C3CCN(Cc4nnnn4Cc4ccc5c(c4)OCO5)CC3)nc2c1	GLP1R inv ag inconclusive, TGFb inhibitor 14µM | TGFb CAGA inh inconclusive | HepG2 tox-2 inactive | TGFb CCL64 inh inactive | TGFb COP inh inactive
NC(Cc1ccc(C(F)(F)F)cc1)c1csc(NC(=O)Nc2ccccc2Oc2ccccc2)n1 (stereo not drawn)	HepG2 tox-1 10µM, GLP1R inv ag inconclusive, TGFb inhibitor 11µM (no result: ATXN viability)
Clc1cccc(-n2nnnc2NCc2ccccc2Oc2ccccn2)c1Cl	none (no result: GLP1R ag, HepG2 tox-1, GLP1R inv ag, TGFb inhibitor, ATXN viability)
O=C(Nc1ccccc1N1CCOCC1)c1ccccc1[N+](=O)[O-]	none
CCC1CN(C(=O)N2CCC(C(=O)NCCc3cc(OC)ccc3OC)CC2)c2ccccc2O1 (stereo not drawn)	TGFb inhibitor inconclusive (no result: GLP1R ag, ATXN2 expr inh, ATXN viability)
Cc1ccc(S(=O)(=O)N2CCN(CCc3ccccc3)CC2)c(C)c1	GLP1R inv ag inconclusive, TGFb inhibitor inconclusive | TGFb CAGA inh 23µM | HepG2 tox-2 inconclusive | TGFb CCL64 inh inconclusive | TGFb COP inh inactive

Screens: PubChem BioAssay, National Center for Advancing Translational Sciences (NCATS)
